Source: the supplement of paper PMC13380429

These compounds were tested on Vero E6 infected with SARS-CoV-2 (assay: SARS-CoV-2 infection rate relative to infected DMSO; higher = more infection, active = 60 or less). Details: 24 h.

Structure (SMILES) | SARS-CoV-2 infection rate
O=C1[C@H](Cc2ccc(O)cc2)N2C(=O)CCN(C(=O)NCc3ccccc3)[C@H]2CN1Cc1cccc2ccccc12 (10 µM) | 93% (inactive)
OCC(O)CN1CCN(c2ccccc2)CC1 (stereo not drawn) [dropropizine] (10 µM) | 103% (inactive)
Cc1cccc(/C=N/Nc2cc(N3CCOCC3)nc(OCCc3ccccn3)n2)c1 (10 µM) | 43.5% (active)
CC1(C)O[C@@H]2C[C@H]3[C@@H]4C[C@H](F)C5=CC(=O)C=C[C@]5(C)[C@H]4[C@@H](O)C[C@]3(C)[C@]2(C(=O)CO)O1 [flunisolide] (10 µM) | 109% (inactive)
O=C(O)CCC(=O)c1ccc(-c2ccccc2)cc1 [fenbufen] (10 µM) | 104% (inactive)
CC(N)C12CC3CC(CC(C3)C1)C2 (stereo not drawn) [rimantadine] (10 µM) | 102% (inactive)
COc1cc(N2CCC(O)CC2)ccc1Nc1cc(Nc2ccccc2S(=O)(=O)C(C)C)c2cc[nH]c2n1 (0.833333 µM) | 106% (inactive)
Nc1nccc(-c2ccc3noc(-c4ccc(Cl)cc4)c3c2)n1 [PIM-1-Inhibitor-2] (10 µM) | 111% (inactive)
C[n+]1cc2c3c(ccc2c2ccc4cc5c(cc4c21)OCO5)OCO3 [sanguinarium-chloride] (10 µM) | 94.5% (inactive)
CN1CC(O)C2=C/C(=N/NC(N)=O)C(=O)C=C21 (stereo not drawn) [carbazochrome] (10 µM) | 113% (inactive)
CC(=C(CCOC(=O)C(C)C)SSC(CCOC(=O)C(C)C)=C(C)N(C=O)Cc1cnc(C)nc1N)N(C=O)Cc1cnc(C)nc1N (stereo in doubt) [sulbutiamine] (10 µM) | 100% (inactive)
CN(C)CCCN1c2ccccc2Sc2ccc(C(F)(F)F)cc21 [triflupromazine] (10 µM) | 56% (active)
Cc1[nH]c(/C=C2\C(=O)Nc3ccc(S(=O)(=O)Cc4c(Cl)cccc4Cl)cc32)c(C)c1C(=O)N1CCC[C@@H]1CN1CCCC1 (0.833333 µM) | 106% (inactive)
